Assay results: article PMC12136788
Changes are numbered by the printed parent chain. In all, about 5,800 sequences were measured (“enrichment r”: median about 0.54, highest 2% from about 16 on). The sample holds the highest values, similar sequences and a random draw of the others, so the mix is not that of the screen.

B1: ENSG00000198589:be:win_801|CDS|ENSG00000198589|bound_else_gene|NA|bound_elsewhere_windowed (ssRNA)
RNA: GGGAGUUCUACAGUCCGACGAUCUCAUUUUGUUGGAGGCUGUUUGAUUGUAACAUCAAUAAAGUCAAAAGGAAAAGGCUUUCAACACUGUGUGAAAUUUGAUUUCAAGCCACAAAAGUGGUAUAUGGUUACCAUAGUACACAUCAACAGAGGAUUGAGCAUCA
B2: chr19:34469546:34469571:+|3pUTR|ENSG00000126261|msi1_unk|total|mutant (ssRNA)
RNA: GGGAGUUCUACAGUCCGACGAUCGUUGCCUUUUUAAUGUAAAUACCCGCCGGUAUCAUUAACCGUUUCAAAAUAUUGUGGUUCCGUAAAGUUGAUACCUGGUUAUAAAUAUUAUGCCUUUAUUUUUGGCCCGAAGAAGAAUUACAACAGAGGAUUGAGCAUCA
B3: chr4:65323451:65323552:-|3pUTR|ENSG00000145242|msi1|FALSE|unique (ssRNA)
RNA: GGGAGUUCUACAGUCCGACGAUCAUCAAGAAAAAGUACAAUACAGGGUGUAUAUUUAUUUUUUGUGUUAUAAAGUUUACUUUUAGUUGCUCUUCUAGAGAUUAUUAGGUAAUAAAUGUGUAUAUACUGUAUAAUUUGCAAUAUCAACAGAGGAUUGAGCAUCA
B4: ENSG00000136451:be:win_3201|3pUTR|ENSG00000136451|bound_else_gene|NA|bound_elsewhere_windowed (ssRNA)
RNA: GGGAGUUCUACAGUCCGACGAUCAACAGUUCUAGGGGGUUGAACUACAUAGUAAAAAAAUAAAAUAAAUAGUACUUAGUGUAAAAUAAUUUUAUAAAUGAUCUUUUGUACUUUAGGACAUUAAAUUGUACAACUUUUGUAUAUCAACAGAGGAUUGAGCAUCA
B5: chr20:1375301:1375603:-|CDS|ENSG00000088832|control|control|control (ssRNA)
RNA: GGGAGUUCUACAGUCCGACGAUCGGUAUGCUCUCUCAUUUGUUUUGUUUUGCUUUCUAGUAUUUACCUUUUAUAUUUUUUUAUAGGUGGCAUAUUUAUACGGUUCAAAAAUAAAAAAAGUGAAAAGUCUCACCCUCAUGCCAUCAACAGAGGAUUGAGCAUCA
B6: chr18:68676332:68676434:-|3pUTR|ENSG00000166479|msi1_unk|total|mutant (ssRNA)
RNA: GGGAGUUCUACAGUCCGACGAUCAUCAAGAUUAUGAGGUUAAAAAUAAUGUGGUUUUAUACCGCACCGUGGUUUUAUUUUGUCCGUUAUUUUUAAAGGAGAAGAAAUGUUACUUUUUAACUUUAUACUCAGUUGCAUUAUCAUCAACAGAGGAUUGAGCAUCA
B7: chr1:232398519:232398625:-|3pUTR|ENSG00000116991|unk|FALSE|unique (ssRNA)
RNA: GGGAGUUCUACAGUCCGACGAUCACAGUAGUUUUAUUUCCACAGCCACAUUACCAUAGCAAUAAGAAAGGAGGCAUAGUACAUAGUUGGAAAAGCUUUGUGGGGGGAUUAAAAAAAAAAAAAAGCACUGUUGUGUUUAACACUCAACAGAGGAUUGAGCAUCA
B8: chr18:68676332:68676434:-|3pUTR|ENSG00000166479|msi1_unk|FALSE|overlapping (ssRNA)
RNA: B6 RNA with C61U, C62A, C66U, C67A, C83U, C84A
B9: chr19:34469546:34469571:+|3pUTR|ENSG00000126261|msi1_unk|FALSE|overlapping (ssRNA)
RNA: B2 RNA with C49U, C50A, C62U, C63A, C83U, C84A, C130U, C131A
B10: chr1:232398519:232398625:-|3pUTR|ENSG00000116991|unk|total|mutant (ssRNA)
RNA: B7 RNA with U28C, A29C, U56C, A57C, U76C, A77C, U83C, A84C
B11: ENSG00000136451:be:win_3251|3pUTR|ENSG00000136451|bound_else_gene|NA|bound_elsewhere_windowed (ssRNA)
RNA: GGGAGUUCUACAGUCCGACGAUCCUUAGUGUAAAAUAAUUUUAUAAAUGAUCUUUUGUACUUUAGGACAUUAAAUUGUACAACUUUUGUAUAUAUAAAAGCUUAGGAACUUUCUGUUUAGCAGGAAGGCAACACAUUCCUACACAACAGAGGAUUGAGCAUCA
B12: ENSG00000136451:be:win_3151|3pUTR|ENSG00000136451|bound_else_gene|NA|bound_elsewhere_windowed (ssRNA)
RNA: GGGAGUUCUACAGUCCGACGAUCUGAGACAGACUUCCUACAUCAGGGACAGGUAUCUGUGUGUCAUUAUACAAAACAGUUCUAGGGGGUUGAACUACAUAGUAAAAAAAUAAAAUAAAUAGUACUUAGUGUAAAAUAAUUUUACAACAGAGGAUUGAGCAUCA
B13: chr16:46660370:46660459:-|3pUTR|ENSG00000069329|msi1_unk|total|mutant (ssRNA)
RNA: GGGAGUUCUACAGUCCGACGAUCAAAAGGAAACCGCUCACCAUACUCCUUUCCAUGUACAUCCAGUGAGGGUUUUAUUACGCCCGGUUUCCCUUCCACCGAUUGUGCCUUUCAGAAAUGCUGAGGCCGGUUUCCCAUUUCUUACAACAGAGGAUUGAGCAUCA
B14: chr8:48920054:48920155:-|CDS|ENSG00000019549|unk|FALSE|unique (ssRNA)
RNA: GGGAGUUCUACAGUCCGACGAUCACCUAUUCAACUUUUUCUGGGCUGGCCAAACAUAAGCAGCUGCACUGCGAUGCCCAGUCUAGAAAAUCUUUCAGCUGUAAAUACUGUGACAAGGAAUAUGUGAGCCUGGGCGCCCUGAAGCAACAGAGGAUUGAGCAUCA
B15: ENSG00000136451:be:win_351|CDS|ENSG00000136451|bound_else_gene|NA|bound_elsewhere_windowed (ssRNA)
RNA: GGGAGUUCUACAGUCCGACGAUCUACCAUCGCUGGGGACAGCAGCCGAACUUCGUUGGUCUCGACCAUUGCAGGCAUCUUGUCAACAGUCACUACAUCUUCCUCGGGCACCAACCCCAGUAGCAGUGCCAGCACCACAGCUAUCAACAGAGGAUUGAGCAUCA
B16: chr8:103427116:103427218:+|CDS|ENSG00000164934|unk|total|mutant (ssRNA)
RNA: GGGAGUUCUACAGUCCGACGAUCGUAUACUGGGAUUGAUCAUCACUGGAAAGAAGCUGUUUUUGCCACAUGUGGACAGCAAGCCGACAUUUGGGAUGAACAAAGAACUAAUCCUAUAUGUUCAAUGACCUGGGGAUUUGACAGCAACAGAGGAUUGAGCAUCA
B17: chrX:48700291:48700392:+|CDS|ENSG00000101945|unk|FALSE|unique (ssRNA)
RNA: GGGAGUUCUACAGUCCGACGAUCGCUCCGUCGCUGGGAGCAGGAGCUCAAUGCCAAGCGCAGCCAUCUGGGACGCAUCACUGUAGAGAAUGAGGUGGACCUGGACGGCCCUCCGCGGGCCUUCGUGUACAUCAAUGAGUACCGCAACAGAGGAUUGAGCAUCA
B18: chr20:13714314:13714426:-|3pUTR|ENSG00000089048|unk|FALSE|unique (ssRNA)
RNA: GGGAGUUCUACAGUCCGACGAUCUUUUUCUAGCCAUAAAGGAUGGAAGUCAAGAACUUUUUGUUGUUUAGUCAUGUUAAGUAUAGUUUAUGAAAUUAACUUGUAAAUAAAAGUGUAAAAUAUUUUCAUUAUUUUGUAUAGCACCAACAGAGGAUUGAGCAUCA
B19: chr2:206311781:206311882:+|3pUTR|ENSG00000204186|unk|FALSE|unique (ssRNA)
RNA: GGGAGUUCUACAGUCCGACGAUCUAGUGUUUAGAGUCCUUUCAUUUUAAGAUUCAGAAACAGCCUUUGUCCAACAUUUUCUGUAGAAGAACUUCAUCUUAAUUUAUGUCACAAAAUAAUUUAGCACCGUAUAUAGAAUUUUGUCAACAGAGGAUUGAGCAUCA
B20: chr2:206311781:206311882:+|3pUTR|ENSG00000204186|unk|total|mutant (ssRNA)
RNA: B19 RNA with U24C, A25C, U31C, A32C, U83C, A84C, U121C, A122C, U133C, A134C
B21: chr11:69651696:69651723:+|3pUTR|ENSG00000110092|msi1_unk|total|mutant (ssRNA)
RNA: GGGAGUUCUACAGUCCGACGAUCGAGGAUCCGGUUCCAUCCUUUACGUGUUUAAAAAAAAGCAUAAAAACAUUUUAAAAACACCGAAAAAUUCAGCAAACCAUUUUUAAAGCCGAAGAGGGUUUCCGGCCGAAAAACAUAUUCCAACAGAGGAUUGAGCAUCA
B22: chr21:14371318:14371404:-|3pUTR|ENSG00000155304|msi1_unk|FALSE|overlapping (ssRNA)
RNA: GGGAGUUCUACAGUCCGACGAUCUAUGAAUAACAAUCUGAAGUCUUUUCAUAAAAAAAAUUAAUAAACUUUAGUUGUACAUUUAGCCAGUGUUAUUUGAAGUAUGUAACUUUUAAAAUAUUAAGUGUCUUGUAUGAUUAGAAUCAACAGAGGAUUGAGCAUCA
B23: chr10:121957106:121957207:-|3pUTR|ENSG00000107672|msi1|total|mutant (ssRNA)
RNA: GGGAGUUCUACAGUCCGACGAUCUGUAUCGUACAUAUUGUAUGAUUCAACAUUUUUAAAGGCAGAUUGUUUUCCGUAAAAUGCCGCUUUUGACCGUUAAUAAAUUUGUCAUGGUUGUCUUUGAUUAAAGGAAACUCACCGCCACAACAGAGGAUUGAGCAUCA
B24: chr20:13714314:13714426:-|3pUTR|ENSG00000089048|unk|total|mutant (ssRNA)
RNA: B18 RNA with U30C, A31C, U68C, A69C, U83C, A84C, U138C, A139C
B25: chr10:121957106:121957207:-|3pUTR|ENSG00000107672|msi1|FALSE|bound_elsewhere (ssRNA)
RNA: B23 RNA with C73U, C74A, C83U, C84A, C93U, C94A
B26: ENSG00000198589:be:win_9051|3pUTR|ENSG00000198589|bound_else_gene|NA|bound_elsewhere_windowed (ssRNA)
RNA: GGGAGUUCUACAGUCCGACGAUCGUAAAUGUAAUUUAAAACAUCUCAAUUAAGUCUGUCUAUCAAUAUUGUUCUUCAAGCAUGUUUUAGACCUAGAAAAGUAUGGUUUGGGGGAGGCUAUUUUAUUGUGUGGUUAGCACAAGGCAACAGAGGAUUGAGCAUCA
B27: chr11:69651733:69651797:+|3pUTR|ENSG00000110092|msi1_unk|FALSE|overlapping (ssRNA)
RNA: GGGAGUUCUACAGUCCGACGAUCAAAACAUUUUAAAAACAUAGAAAAAUUCAGCAAACCAUUUUUAAAGUAGAAGAGGGUUUUAGGUAGAAAAACAUAUUCUUGUGCUUUUCCUGAUAAAGCACAGCUGUAGUGGGGUUCUAGCAACAGAGGAUUGAGCAUCA
B28: chr8:30995801:30996592:-|three_prime_utr|ENSG00000172733|control|control|control (ssRNA)
RNA: GGGAGUUCUACAGUCCGACGAUCUUGUUUUUUUUAAUUCAUCAAGCCUUUCGUUUUCAAACCACCAUUUGUCAGCCUUGAGGUAGAGAGACAUAUAGAUUUGAAAAUACUUUCUUAAGAGAUCAUGUAACUAUAUAACUCUGACAACAGAGGAUUGAGCAUCA
B29: chr11:69651696:69651723:+|3pUTR|ENSG00000110092|msi1_unk|FALSE|overlapping (ssRNA)
RNA: B21 RNA with C30U, C31A, C83U, C84A, C112U, C113A, C125U, C126A, C129U, C130A

biological target: MSI1 full-length (mouse, UniProt Q61474 1-362); assay: nsRBNS (natural sequence RNA bind-n-seq); RBNS binding buffer (assumed for nsRBNS): 25 mM Tris pH 7.5, 150 mM KCl, 3 mM MgCl2, 0.01% Triton X-100, 500 ug/ml BSA, 20 U/ml SUPERase-In, 4 C; UNK is unkempt and MSI1 is Musashi-1; names of the RNAs are library labels; protein concentration not given here; high values mean tight binding
Sequence (Q61474 whole entry): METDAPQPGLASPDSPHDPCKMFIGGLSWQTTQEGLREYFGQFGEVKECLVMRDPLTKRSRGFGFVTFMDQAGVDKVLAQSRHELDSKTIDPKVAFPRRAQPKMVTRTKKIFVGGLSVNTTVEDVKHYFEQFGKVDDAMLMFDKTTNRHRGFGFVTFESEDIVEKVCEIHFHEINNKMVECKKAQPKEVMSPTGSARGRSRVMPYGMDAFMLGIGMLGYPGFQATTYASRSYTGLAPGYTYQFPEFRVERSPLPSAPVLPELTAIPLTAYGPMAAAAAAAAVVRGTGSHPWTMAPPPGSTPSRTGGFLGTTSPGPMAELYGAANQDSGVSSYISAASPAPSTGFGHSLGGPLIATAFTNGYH

Binder	binding signal [enrichment R]
B1	0.264
B2	1.89
B3	11.9
B4	23.1
B5	2.12
B6	0.295
B7	18.4
B8	69.1
B9	35.8
B10	0.46
B11	10.7
B12	15.5
B13	0.39
B14	0.478
B15	0.413
B16	0.362
B17	0.398
B18	58.4
B19	16.7
B20	0.669
B21	0.383
B22	6.15
B23	0.237
B24	0.796
B25	17.9
B26	3.05
B27	13.6
B28	0.712
B29	17.8
